From PubChem
Only a selection was taken, and hits are over-represented in it overall.
Tgondii IFNg: T. gondii growth inhibition with IFN-gamma, primary screen, cell-based | 69,000 tested, 3.8% active | activity change, negative = inhibition, % (test concentration not listed) | Toxoplasma gondii growth in IFN-gamma-treated host cells; active compounds read low; in the data active = activity change below about -70%, passing the limit was not always enough;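 note: host cells are HeLa cells infected with Toxoplasma gondii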
* hit, by the source's call; i = inactive; ! = not active in a repeat.

SMILES	Tgondii IFNg
Cc1oc(-c2ccccc2)nc1CN1C(=O)CSc2ccc(S(=O)(=O)N3CCOCC3)cc21	-44
CO[C@@H]1CN(C)C(=O)c2ccc(NC(=O)c3nc4ccccc4s3)cc2OC[C@@H](C)N(Cc2cccnc2)C[C@@H]1C	-112*
Cc1nccn1CCN(C)c1nc(C(C)(C)C)nc2c1cnn2C	-12
CCCNC(=O)N(C)C[C@@H]1Oc2cc(C#C[C@H](C)O)ccc2S(=O)(=O)N([C@H](C)CO)C[C@H]1C	-70
CN1CCN(c2nc(-c3ccccn3)nc3c2CCNC3)CC1CCO (configuration not stated)	3
CCOC(=O)c1c[nH]n2c(=O)c3c(nc12)CCCC3	15
COCC1CN(C(=O)CS(C)(=O)=O)Cc2nnn(CC3CC3)c21 (configuration not stated)	0
O=C(NC1CCC1)[C@H]1C[C@@H]2CN(C(=O)Nc3ccc(Cl)cc3)C[C@H]1O2	-7
Fc1ccc(-c2noc(-c3ccc4c(c3)OCO4)n2)cc1	6
O=C1CC(CSc2nnnn2-c2ccccc2)=NN1	22
CN1CCN(c2ccc(NC(=O)Nc3ccc(C(F)(F)F)cc3)cc2)CC1	1
Fc1cccc(CSc2nc(Nc3ccc4c(c3)OCO4)c3ccccc3n2)c1	-48
COCCN(C)C(=O)c1cc(-c2cn(C)c(C)n2)n2ccccc12	3
O=S(=O)(c1ccc(F)cc1F)N1CCc2nc(-c3ccccc3)sc2C1	37
CCS(=O)(=O)N1CCN(c2ccc(Nc3ncc(C(N)=O)c(NC4CC4)n3)cc2)CC1	-65
Cc1ccccc1-c1nc(CN2CCN(C(=O)Nc3ccc(F)cc3)CC2)c(C)o1	0
CN(Cc1cccnc1)C1CCN(C(=O)c2ccccn2)C(C(=O)O)C1 (configuration not stated)	-74*
O=C(Cc1ccc(O)c(F)c1)N1CCC2(CCNCC2)CC1	10
CN(C)C1(C(=O)NCCn2cnnc2)Cc2ccccc2C1	-26
C=C[C@H]1CN2CC[C@H]1C[C@@H]2[C@@H](O)c1ccnc2ccc(OC)cc12	-88*!
CCOC(=O)Nc1nnc(CCc2ccccc2)s1	0
COc1ccc(C(=O)NCCc2sc(-c3cccc(C)c3)nc2C)cc1	224
C[C@@H]1CN([C@@H](C)CO)C(=O)c2cc(NC(=O)Nc3ccc4c(c3)OCO4)ccc2O[C@@H](C)CCCCO[C@H]1CN(C)S(=O)(=O)c1ccccc1	106
COc1cccc(-c2ccc3c(c2)[C@@H]2[C@@H](CCN2C(=O)c2ccccn2)[C@@H](CO)N3)c1	200
Cc1ccc(S(=O)(=O)NCc2ccccc2)cc1	14
SMILES	Tgondii IFNg
O=C(CN1CCOCC1)NC[C@@H]1N[C@@H](CO)[C@H]1c1ccc(-c2ccccc2)cc1	-48
CC(C)Oc1ccc(C(=O)NCCc2csc(-c3ccc(Cl)cc3)n2)cc1	7
Cc1ccc2c(n1)N(C)CCN(C(=O)c1ccc[nH]1)C2	4
Fc1ccc(-c2nc3n(c2-c2ccncc2)CCS3)cc1	-78*
CCCc1nnc(NC(=O)CSc2nc(-c3cccc(OC)c3)c(C#N)c(=O)[nH]2)s1	-10
CCCCCc1nc(N)c(C#N)c(-c2ccco2)c1CCCC	-91*
C=CCN(CC=C)C(=O)Nc1ccc2nsnc2c1	-81*
O=c1[nH]cc(F)c(=O)[nH]1	-96*!
CC(O)c1nc2ccc(-c3cccc4cccnc34)cc2[nH]1 (configuration not stated)	1
CCCCOc1ccc(C(=O)NCCc2csc(-c3ccc(F)cc3)n2)cc1	-62
Cc1cccc(NCc2c(C#N)c3ccccc3n2C)c1	230
Cc1oc(-c2ccc(NC(=O)c3cccc(C(F)(F)F)c3)cc2)nc1Cn1cccn1	-49
COCC1(C(=O)NC2CN(C)S(=O)(=O)c3ccsc32)CCC1 (configuration not stated)	7
Cc1c(C)n(C2CCCC2)c2ncnc(OC3CCN(C(=O)Cc4ccsc4)CC3)c12	-80*
O=C(c1nc(-c2cccc(F)c2)n2c1CCCCC2)N1CCCCCC1	-87*
Cn1c(-c2ccccc2)cnc1NC(=O)c1nonc1N	-104*
Cc1ccc2nc(-c3ccccn3)cc(C(=O)Nc3n[nH]c4nc(C)ccc34)c2c1	-99*
CCc1cc(C(=O)N2CCCC(CCc3ccc(F)cc3)C2)ccn1 (configuration not stated)	-35
Cc1oc(-c2ccc(OC(C)C)cc2)nc1CSc1nc2c(=O)[nH]cnc2n1C	-33
CC[C@@]1(O)C(=O)OCc2c1cc1n(c2=O)Cc2cc3c([N+](=O)[O-])cccc3nc2-1	-80*
Cc1nc(-c2ccccn2)nc(SCC(=O)N2CCOCC2)c1Cl	-24
Cc1oc(C2CCN(C(=O)Nc3ccc(Cl)cc3)CC2)nc1C(=O)N1CCCC1	-21
Cc1ccc(-c2ccc(C(=O)NCCC3CN(C)CCO3)o2)cc1 (configuration not stated)	6
Cc1cc(C)nc(Nc2n[nH]c(COc3ccc4ccccc4c3)n2)n1	-44
O=C1CCC2(CCN(CC3CCOC3)CC2)N1Cc1cccc(F)c1 (configuration not stated)	7
SMILES	Tgondii IFNg
CN(C)C(=O)CNC(=O)c1nc2c(s1)CCCN2Cc1ccccc1	5
Cc1ccc(C2c3[nH]c4ccccc4c3CCN2C(=O)c2cccnc2)cc1 (configuration not stated)	68
COc1ccc(CCC(=O)NCCc2csc(-c3ccccc3)n2)cc1	i
CSc1scc2c1-c1nn(C(C)=O)cc1CC2	134
COc1cccc2c1OCCCN(c1nc(C)nc3c1cnn3C)C2	-19
CCCN1C(=O)CCc2cc(NC(=O)c3ccn(CC)n3)ccc21	96
CCC(=O)N1CCC2(CC1)Nc1ccc(Cl)cc1-n1cccc12	51
C[C@H]1CN([C@@H](C)CO)S(=O)(=O)c2ccc(C#CC3(O)CCCC3)cc2O[C@H]1CN(C)C(=O)Nc1cccc(F)c1	-62
O=C(Oc1cccc2cccnc12)c1ccccc1	9
CCn1c(CC2CCN(Cc3ccc4nonc4c3)CC2)nn(C)c1=O	4
O=C(Nc1cccc2cccnc12)c1ccc(N2C(=O)[C@@H]3[C@H](C2=O)[C@@H]2C=C[C@H]3C2)cc1	24
Cc1[nH]nc(CCC(=O)N2CC[C@@H](c3ccc4c(c3)OCO4)[C@H](O)C2)c1C	-43
COc1ccc(C2Nc3ccccc3C3CC(c4ccc(F)cc4)=NN32)cc1 (configuration not stated)	154
COc1ccc(NC(=O)c2c(O)c3cccnc3n(-c3ccc(F)cc3)c2=O)cc1F	132
CC1CCN(S(=O)(=O)c2ccc3c(c2)CCC(=O)N3CC(=O)N2CCCCCC2)CC1	1
Cc1noc([C@H]2CNC(=O)[C@H]3CCN(C(C)C)CC[C@H]32)n1	10
COc1ccc2c(c1)NC1(CCN(C(=O)Cc3ccc(F)cc3)CC1)c1cccn1-2	-84*
Cc1ccc(S(=O)(=O)Nc2ccc3c(c2)C(=O)N([C@@H](C)CO)C[C@@H](C)[C@@H](CN(C)Cc2ccc(C(F)(F)F)cc2)O3)cc1	-17
